Shown is part of a subset that was picked to be rich in hits.
KDM5B inh: Primary screen for KDM5B Histone Demethylases FDH-coupled qHTS; KDM5B demethylase, FDH-coupled NADH fluorescence (FDH is formaldehyde dehydrogenase); AID 1347165, 2019; 220,000 compounds, 2.6% hits; Lysine-specific demethylase 5B (Homo sapiens), Q9UGL1; Potency, µM (highest dose often 57.7 µM), hits mostly inhibitors; active = well fitted inhibition curve with a large enough effect; also: 0% is about no effect; nearly all actives have a fitted effect of over 70% in size
Target sequence (Q9UGL1 whole entry, looked up): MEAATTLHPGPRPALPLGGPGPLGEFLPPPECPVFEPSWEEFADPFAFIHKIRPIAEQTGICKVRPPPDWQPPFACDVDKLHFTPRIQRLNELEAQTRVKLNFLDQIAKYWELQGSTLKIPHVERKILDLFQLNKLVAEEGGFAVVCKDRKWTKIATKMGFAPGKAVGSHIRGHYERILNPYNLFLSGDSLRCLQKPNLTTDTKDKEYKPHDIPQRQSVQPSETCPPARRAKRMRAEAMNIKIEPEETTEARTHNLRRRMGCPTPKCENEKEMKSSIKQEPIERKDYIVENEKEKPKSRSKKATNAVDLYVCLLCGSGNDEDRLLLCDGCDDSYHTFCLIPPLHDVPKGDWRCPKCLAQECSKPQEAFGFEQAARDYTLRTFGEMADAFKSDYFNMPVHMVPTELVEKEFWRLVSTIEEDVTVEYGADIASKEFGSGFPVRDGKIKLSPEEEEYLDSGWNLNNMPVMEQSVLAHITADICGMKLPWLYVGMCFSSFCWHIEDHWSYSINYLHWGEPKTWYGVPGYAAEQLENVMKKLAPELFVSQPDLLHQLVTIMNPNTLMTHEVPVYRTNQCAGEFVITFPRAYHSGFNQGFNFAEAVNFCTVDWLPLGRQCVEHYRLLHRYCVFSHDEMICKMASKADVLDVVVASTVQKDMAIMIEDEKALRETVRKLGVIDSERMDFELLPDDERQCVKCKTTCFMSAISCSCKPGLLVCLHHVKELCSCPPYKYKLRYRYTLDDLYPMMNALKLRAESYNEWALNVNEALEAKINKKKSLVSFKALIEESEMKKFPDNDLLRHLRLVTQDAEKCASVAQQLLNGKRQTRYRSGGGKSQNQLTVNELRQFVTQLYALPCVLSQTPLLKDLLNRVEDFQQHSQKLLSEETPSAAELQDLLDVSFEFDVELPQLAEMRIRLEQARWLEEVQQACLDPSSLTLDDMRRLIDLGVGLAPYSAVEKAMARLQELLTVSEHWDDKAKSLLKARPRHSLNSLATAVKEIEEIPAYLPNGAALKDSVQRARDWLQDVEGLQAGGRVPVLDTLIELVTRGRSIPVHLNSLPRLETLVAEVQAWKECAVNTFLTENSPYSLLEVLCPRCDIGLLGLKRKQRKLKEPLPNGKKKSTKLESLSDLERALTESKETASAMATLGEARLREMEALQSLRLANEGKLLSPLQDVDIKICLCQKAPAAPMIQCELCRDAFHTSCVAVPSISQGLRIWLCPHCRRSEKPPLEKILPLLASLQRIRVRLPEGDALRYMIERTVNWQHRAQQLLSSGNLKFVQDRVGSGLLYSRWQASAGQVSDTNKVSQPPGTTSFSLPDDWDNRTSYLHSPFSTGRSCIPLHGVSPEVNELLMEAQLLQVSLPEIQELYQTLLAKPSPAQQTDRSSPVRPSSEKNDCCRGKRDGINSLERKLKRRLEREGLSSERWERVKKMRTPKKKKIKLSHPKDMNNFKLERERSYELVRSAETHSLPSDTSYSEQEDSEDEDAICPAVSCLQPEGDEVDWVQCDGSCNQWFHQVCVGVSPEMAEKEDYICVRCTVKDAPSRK
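Measured: NADH fluorescence change, 30 min, RT. System: KDM5BΔAP 200 nM final, H3K4me3 peptide, α-KG, Fe(II), ascorbate, NAD⁺ plus FDH, pH 7.5 HEPES. Compounds: titrated, 10 min pre-incubation with enzyme.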
The depositor's hits bear a star; i = inactive; [ ] = dose if it differs, or a comment. Potency is read from the fitted curve at half-maximal effect.

SMILES	KDM5B inh
COCCN[C@@H]1C[C@@H]2c3[nH]c4ccccc4c3C[C@@H](C(=O)OC)N2[C@H](c2cccc(OC)c2)C1	5.6µM*
Cc1ccc(C(=O)N2CCC3(CC2)OCC(C(=O)N2CCOCC2)N3C(=O)c2ccc(F)cc2)cc1 (stereo not given)	i
COc1ccc(CCNC(=O)c2c(C)noc2-c2ccc(OC(F)(F)F)cc2)cc1	i
Cn1c(CNC(=O)CC2CCN(S(C)(=O)=O)C2)nc2ccccc21 (stereo not given)	i
Cn1ccc2c(C(=O)NCCc3cnc[nH]3)nc(-c3ccccc3)cc21	i
CCC(NC(=O)c1ccncc1)C12CC3CC(CC(C3)C1)C2 (stereo not given)	i
CN1CCC(Nc2nccc3c(=O)cc(N(C)c4ccccc4)oc23)CC1	i
Cc1ncccc1C(=O)N1CCC2(CCN(Cc3ccccn3)CC2)C(CO)C1 (stereo not given)	i
CCOC(=O)C1=C(C)NC(=O)C1(NC(=O)c1ccc(OC)c(OC)c1)C(F)(F)F (stereo not given)	i
O=C1Nc2ccc(-c3ccccc3)cc2C(=O)N2CCN(C(=O)NC3CCCCC3)C[C@H]12	i
O=C(Nc1ccc(F)cc1F)C1CCCN1S(=O)(=O)c1cccc2nsnc12 (stereo not given)	i[11.5 µM]
CC1=C(C(=O)NCc2ccccc2C)C2(CCN(S(=O)(=O)c3cccs3)CC2)OC1=O	i
CC(C)(CO)NC(=O)C(C)(C)Oc1ccc(Cl)cc1	i
COCC(=O)N1CCCCC1c1nc(-c2ccccc2)n[nH]1 (stereo not given)	i
O=C(NCc1cccs1)c1ccc2nccn2c1	35µM*
COc1ccccc1-c1nc(C(=O)NCc2cccnc2)n2ccccc12	89µM*
CCOC(=O)CN(Cc1ccccc1)C(C(=O)NC1CCCCC1)c1ccccc1 (stereo not given)	i
CC(C)(C)CNC(=O)c1[nH]cnc1C(=O)NCC1CCCCC1	i
COc1ccc(-c2nc3c(c(=O)[nH]2)CCN(C(=O)Cc2c[nH]c4ccccc24)C3)cc1	i
Cc1noc(C)c1-c1cc(-c2ccccc2F)cn2cncc12	35µM*
COc1ccc(-n2ccnc2SCC(=O)Nc2nc(C)cs2)c(OC)c1	i
CN1C(=O)Cc2cc(S(=O)(=O)CCC(=O)Nc3ccc(Cl)c(C(F)(F)F)c3)ccc21	i
CCC(C)NC(=O)Cn1c(=O)n(CCCCCC(=O)NCc2ccccc2Cl)c(=O)c2sccc21 (stereo not given)	i
O=C(NCc1ccccc1)NC[C@H]1O[C@@H]2C[C@@H](CC(=O)N3CCC(F)(F)C3)O[C@@H]2[C@@H]1O	i
CC(C)c1cccc(NC(=O)c2ccc(Cn3ccn4nc5c(c4c3=O)CCCC5)cc2)c1	22µM*
SMILES	KDM5B inh
COc1ccc(S(=O)(=O)Nc2ccccc2C(=O)N2CCOCC2)cc1Br	i
O=C1c2[nH]nc(-c3ccccc3O)c2C(c2cccc(O)c2)N1Cc1ccncc1 (stereo not given)	i
N#CC(C(=O)Nc1ccccc1Cl)C(=O)c1ccc(F)cc1 (stereo not given)	i
CN(C)c1ccc(-c2ccnc(N[C@H]3CO[C@H]4[C@@H]3OC[C@H]4OC(=O)NCc3ccccc3)n2)cc1	28µM*
Cc1ccc(C)c(NC(=O)CSc2nnc(-c3cc4occc4n3C)n2-c2ccccc2C)c1	i
Cc1nc(C)c(CC(=O)N2CCCC(C)(Cc3ccc4c(c3)OCO4)C2)s1 (stereo not given)	i
Cc1[nH]c2ccccc2c1/C=N/NC(=O)c1ccc(N)cc1	i
CCCC(C)N1CC2(CCN(C(=O)c3cc(Cl)ccc3C)CC2)OC1=O (stereo not given)	i
CCc1noc(-c2ccn3c(CNC(=O)C4CCCC4)nnc3c2)n1	i
COc1cccc(C(=O)NC2CCN(c3nnc4ccccn34)CC2)c1	28µM*
Cn1nc(C(=O)NC2CCCCC2)c(Cl)c1C(F)(F)F	i
CCOc1ccccc1NC(=O)c1cc2n(n1)CC(c1ccc(Cl)cc1)OC2 (stereo not given)	22µM*
CC(=O)Nc1cccc(-c2cnc3n[nH]c(-c4ccc(F)cc4C)c3n2)c1	35µM*
Cc1nnc(-c2cc(-c3cccc(CO)c3)ccn2)n1Cc1cccnc1	i
CCOc1ccc(NC(=O)CN2C(=O)c3ccccc3Sc3ccc(C(=O)OC)cc32)cc1	i
Cc1ccn2c(C(=O)N[C@H](c3cnn(C)c3)C3CC(O)C3)nnc2n1 (stereo not given in full)	i
COc1ccccc1-c1nc(C(=O)NC(C)C)n2ccncc12	40µM*
COc1nc2nc(CCc3ccccc3)n(C)c2cc1Nc1ccncn1	i
COc1ccc(-c2noc(-c3cccn3CC(=O)NCc3ccc(OC)c(OC)c3)n2)cc1F	i
COc1cc2c(cc1OC)C(CNC(=O)C1CC1)N(C(=O)Nc1ccccc1)CC2 (stereo not given)	i
CCc1ccc(CNC(=O)CN2C(=O)NC3(CCS(=O)(=O)CC3)C2=O)cc1	i
Cc1ccccc1COc1ccc(C(=O)O)cc1	i
c1ccc(CN2CCNc3cc(Nc4ccc(N5CCOCC5)cc4)ncc3C2)cc1	i
COc1ccc(C(CC(=O)Nc2ccc(C)c(C)c2)N2Cc3ccccc3C2=O)cc1OC (stereo not given)	i
NC(=O)c1cccc(-c2ncc3c(n2)OCCN(c2ccccc2)C3=O)c1	i
SMILES	KDM5B inh
O=C1c2cc(N3CCOCC3)nc(-c3ccccc3F)c2CN1CC(F)(F)F	32µM*
CC(=O)Nc1cccc(-c2csc(Nc3ccc(C)cc3)n2)c1	i
O=C(NC1CCCN(c2nc3ncccc3o2)C1)c1cccc(Cl)c1 (stereo not given)	i
CCOC(=O)CN1C(=O)N(c2ccc(C)c(C)c2)S(=O)(=O)c2ccccc21	i
CCOc1ccc2nc(SCc3nc(-c4ccc(Cl)cc4)no3)[nH]c2c1	i
O=C(NC1CCCC1)c1ccc(Cl)cc1-n1cnnn1	i
COc1cnc(CSc2nc(C)cs2)cc1OCC(=O)N1CCc2ccccc21	i
CN(c1ccc2sc(C(=O)NC(C)(C)C)cc2c1)S(=O)(=O)c1ccc(Cl)cc1	i
O=C(O)CSCSCC(=O)O	i
Cc1ccc(CNC(=O)C2Cn3cccc3C(=O)N2Cc2cccnc2)o1 (stereo not given)	i
O=C1COc2cc(S(=O)(=O)CCC(=O)NC3CCCCC3)c(Cl)cc2N1	i
CC1(C(=O)Nc2ccccc2)CCc2cnc(N3CCOCC3)nc21 (stereo not given)	35µM*
COCCNc1nc2c(S(=O)(=O)c3cc(C)ccc3C)nnn2c2ccccc12	79µM*
CS(=O)(=O)N1CCC(C2CCN(C(=O)c3ccc(F)c(F)c3)C2)CC1 (stereo not given)	i
COc1ccccc1OC(C)C(=O)Nc1ccccc1C(=O)NCC1CCCO1 (stereo not given)	i
COc1ccc(OC)c([S+](=O)([O-])c2nnn3c2nc(NCCCOC(C)C)c2ccccc23)c1	89µM*
COc1cccc(-c2nc3cnccn3c2NCCC(=O)Nc2ccc(F)cc2C)c1	28µM*
O=C(CSc1ncnc2ccccc12)NC1CCS(=O)(=O)C1 (stereo not given)	i
O=C(c1ccccc1)N1CCC(OCC2CC2)C1 (stereo not given)	i
O=C(O)C1(O)CCN(c2ncc(F)c(N3CCOCC3)n2)CC1	28µM*
N#Cc1cccc(-c2ccnc(N[C@H]3CO[C@H]4[C@@H]3OC[C@H]4OC(=O)Nc3cccc(C(F)(F)F)c3)n2)c1	i
CC(NC(=O)c1ccc2c(c1)CCN2S(=O)(=O)c1ccc(Cl)cc1)c1ccccc1 (stereo not given)	i
Cc1nn(-c2ccccc2)c(NC(=O)c2ccco2)c(-c2ccccc2)c1=O	i

Compound activity deposited in PubChem by National Center for Advancing Translational Sciences (NCATS).
